Only some compounds are listed: those with a hit (about 1% of all), similar ones and a draw of the others.
WRN inhibitor: WRN helicase (human) inhibition. WRN helicase unwinding, fluorescent forked duplex, kinetic. Potency, µM (highest dose often 114 µM), most hits filed as inhibitors. hit rate 0.46% among 360,000. AID 651768; also: nearly all actives have a fitted effect of over 55% in size
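WRN at 20 nM final was preincubated with compound for 15 min at room temperature; reaction started with 100 nM forked duplex oligonucleotide carrying fluorophore and quencher plus 2 mM ATP (final). Unwinding followed kinetically by red fluorescence (ex 525/em 598 nm).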
BLM helicase inh: Bloom syndrome helicase (human) inhibition; recombinant BLM DNA unwinding, fluorescence dequenching; Potency, µM (highest dose often 56.1 µM), most hits filed as inhibitors; hit rate 0.2% among 350,000; AID 2528; also: nearly all actives have a fitted effect of over 35% in size
L3MBTL1 block: blocks human L3MBTL1; Q9Y468; AlphaScreen L3MBTL1–H3K9me1 peptide binding; Potency, µM (series often up to 57.1 µM), hits mostly inhibitors; hit rate 0.66% among 230,000; AID 485360; also: nearly all actives have a fitted effect of over 60% in size
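L3MBTL1 50 nM + b-AHA-H3(1-15)K9me1 75 nM, 30 min RT; compound added, 30 min RT; streptavidin donor/Ni-chelate acceptor beads 10 ug/mL each final, 30 min RT dark; AlphaScreen read.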
FEN1 inh: inhibitors of human flap endonuclease 1; P39748; Recombinant FEN1 flap cleavage, fluorescence, 15 min; hit rate 0.35% among 390,000; AID 588795; Potency, µM (highest dose often 114 µM), usual class: inhibitors; also: nearly all actives have a fitted effect of over 65% in size
Target sequence (P39748 whole entry, looked up): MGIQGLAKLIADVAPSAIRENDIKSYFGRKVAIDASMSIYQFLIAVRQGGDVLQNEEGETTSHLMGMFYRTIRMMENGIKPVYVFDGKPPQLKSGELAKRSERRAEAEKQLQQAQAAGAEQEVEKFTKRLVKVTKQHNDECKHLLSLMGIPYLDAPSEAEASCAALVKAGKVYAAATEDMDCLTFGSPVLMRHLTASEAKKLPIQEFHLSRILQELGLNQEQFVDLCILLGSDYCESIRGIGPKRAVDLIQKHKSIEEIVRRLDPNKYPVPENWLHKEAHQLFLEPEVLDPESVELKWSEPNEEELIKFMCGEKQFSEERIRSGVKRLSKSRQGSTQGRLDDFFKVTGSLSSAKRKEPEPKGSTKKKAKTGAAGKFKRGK
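Concentration–response screening of FEN1 (10 nM): 15 min compound preincubation at room temperature, reaction started with 50 nM substrate and read at 0 and 15 min. Corrected, normalized data were fitted by a four-parameter Hill equation.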
APEX1 inh: inhibitors of human APE1 endonuclease. P27695. recombinant APE1, TAMRA/BHQ-2 abasic DNA cleavage fluorescence. Potency, µM (top dose mostly 65.8 µM), most hits filed as inhibitors. hit rate 0.35% among 350,000. AID 2517; also: nearly all actives have a fitted effect of over 55% in size
Target sequence (P27695 whole entry, looked up): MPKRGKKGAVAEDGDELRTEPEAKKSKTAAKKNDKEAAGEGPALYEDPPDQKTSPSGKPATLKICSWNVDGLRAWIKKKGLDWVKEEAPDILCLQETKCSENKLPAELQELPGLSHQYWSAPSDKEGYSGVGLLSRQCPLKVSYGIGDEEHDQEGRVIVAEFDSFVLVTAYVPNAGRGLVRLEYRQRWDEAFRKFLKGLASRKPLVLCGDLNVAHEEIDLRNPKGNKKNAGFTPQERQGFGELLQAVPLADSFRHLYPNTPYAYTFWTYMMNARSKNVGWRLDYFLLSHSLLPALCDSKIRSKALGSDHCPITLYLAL
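Quantitative HTS: incision of a TAMRA/BHQ-2 double-stranded substrate bearing a tetrahydrofuran abasic site by 0.75 nM APE1 raises fluorescence. Substrate 50 nM final, added after 15 min compound preincubation at room temperature; progress as third-minus-first kinetic read difference.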
RECQ1 helicase: inhibitors of human RECQ1 DNA helicase | P46063 | RECQ1 DNA unwinding, red fluorescence kinetic read | Potency, µM (top dose mostly 57.3 µM), most hits filed as inhibitors | hit rate 0.54% among 240,000 | AID 2549; also: nearly all actives have a fitted effect of over 30% in size
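RECQ1T1 50 nM; forked duplex (20 bp + 30-nt ss tails) 200 nM, ATP 2 mM final; pH 8.0, 2 mM MgCl2, 2.5 ug/ml poly(dI-dC); 15 min compound preincubation; discontinuous kinetic read over 2 h at RT.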
Numbers stand for hits; . = inactive; ? = inconclusive; / = not tested or not shown; [ ] = another dose, or the depositor's remark. Calls follow the shape of the dose curve; as a rule, active = well fitted curve in the direction sought with a large enough effect; inconclusive = small, poorly fitted or top-dose-only effect, or another doubt; inactive = no such curve, though single readings can be large; an effect the other way counts as inactive or inconclusive.

SMILES | WRN inhibitor | BLM helicase inh | L3MBTL1 block | FEN1 inh | APEX1 inh | RECQ1 helicase
CCC(=O)NC(c1cccs1)c1cc([N+](=O)[O-])c2cccnc2c1O (stereo not given) | . | . | 10µM | . | . | .
O=C1c2c(O)cc(O)cc2O[C@H](c2ccc(O)c(O)c2)C1O (stereo not given in full) | / | . | / | / | ? | 14µM
Oc1cccc(C=NCc2ccccc2)c1O | 40µM | . | / | ? | ? | .
Oc1ccc(/C=N/Nc2ccnc3cc(Cl)ccc23)cc1O | ? | 28.2µM | / | ? | ? | .
C[C@@H]1CN([C@H](C)CO)C(=O)CCCn2nncc2CO[C@H]1CN(C)Cc1cccnc1 | . | / | / | / | / | /
C[n+]1ccc(/C=C/c2cc[n+](C)c3ccccc23)c2ccccc21 | / | / | / | 10µM | / | /
CC1=NN(c2ccc(C(=O)OC(C)C)cc2)C(=O)/C1=C\C=C\c1ccco1 | . | . | 6.3µM | . | . | .
CCCc1cc(C(=O)Cc2ccc(F)cc2)c(O)cc1O | . | . | . | . | . | .
CCc1ccc(/C=C2/SC(N3CCOCC3)=NC2=O)cc1 | . | . | . | . | . | .
Cc1ccc(C2Nc3ccccc3-n3c(-c4ccccc4)c4c(=O)n(C)c(=O)n(C)c4c32)o1 (stereo not given) | / | . | / | . | / | /
O=C(CN1CCN(c2ccc(F)cc2)CC1)Nc1ccc2c(c1)OCCO2 | . | . | / | . | . | /
CN1CCc2c(sc(NC(=O)CSc3ccccc3)c2-c2nc3ccccc3s2)C1 | / | . | / | . | / | /
O=C(c1ccc(F)cc1F)N1CCN(S(=O)(=O)c2ccc3c(c2)OCCO3)CC1 | . | / | . | . | . | /
CCCN(C)CCCOc1cc2nc(N3CCCN(C)CC3)nc(NC3CCN(C)CC3)c2cc1OC | / | / | / | 28µM | / | /
COc1ccc(Nc2nc(N3CCCC3)nc3ccccc23)c(OC)c1 | ? | . | .[11.4 µM] | 50µM | ? | .
O=C(COC(=O)c1ccc(Br)o1)Nc1cccc(S(=O)(=O)N2CCOCC2)c1 | . | / | . | . | . | /
O=C(c1coc(=O)c(Br)c1)N1CCOCC1 | ? | . | 14µM | . | 13µM | .
O=S(=O)(O)c1cccc2cccc(Nc3ccccc3)c12 | .[11.6 µM] | / | / | ? | / | /
c1ccc(-c2csc(N3CCCCCC3)n2)cc1 | . | . | . | . | . | .
CC1CCN(CCCn2c(=S)[nH]c3c(sc4ccccc43)c2=O)CC1 | . | . | . | . | . | .
CSCC[C@H](NC(=O)[C@H](CO)NC(=O)[C@H](Cc1ccc(O)cc1)NC(=O)[C@@H](N)CO)C(=O)N[C@@H](CCC(=O)O)C(=O)N[C@@H](Cc1cnc[nH]1)C(=O)N[C@@H](Cc1ccccc1)C(=O)N[C@@H](CCCNC(=N)N)C(=O)N[C@@H](Cc1c[nH]c2ccccc12)C(=O)NCC(=O)N[C@@H](CCCCN)C(=O)N1CCC[C@H]1C(=O)N[C@H](C(=O)NCC(=O)N[C@@H](CCCCN)C(=O)N[C@@H](CCCCN)C(=O)N[C@@H](CCCNC(=N)N)C(=O)N[C@@H](CCCNC(=N)N)C(=O)N1CCC[C@H]1C(=O)N[C@H](C(=O)N[C@@H](CCCCN)C(=O)N[C@H](C(=O)N[C@@H](Cc1ccc(O)cc1)C(=O)N1CCC[C@H]1C(=O)O)C(C)C)C(C)C)C(C)C | / | / | / | / | . | .
O=C1C=CC(=O)N1c1cccc(-c2ccccc2)c1 | 32µM | . | . | . | . | .
O=C(OC[C@H]1O[C@@H](OC(=O)c2cc(O)c(O)c(OC(=O)c3cc(O)c(O)c(O)c3)c2)[C@H](OC(=O)c2cc(O)c(O)c(OC(=O)c3cc(O)c(O)c(O)c3)c2)[C@@H](OC(=O)c2cc(O)c(O)c(OC(=O)c3cc(O)c(O)c(O)c3)c2)[C@@H]1OC(=O)c1cc(O)c(O)c(OC(=O)c2cc(O)c(O)c(O)c2)c1)c1cc(O)c(O)c(OC(=O)c2cc(O)c(O)c(O)c2)c1 | / | / | 0.1µM | . | 0.0053µM | /
CCC(=O)NC(c1cccs1)c1cc(Br)c2cccnc2c1O (stereo not given) | / | / | . | / | . | /
CN(C)c1ccc(NC2=C(Cl)C(=O)c3ccccc3C2=O)cc1 | . | . | 16µM | . | . | .
SMILES | WRN inhibitor | BLM helicase inh | L3MBTL1 block | FEN1 inh | APEX1 inh | RECQ1 helicase
O=C1C(NS(=O)(=O)c2ccc(Cl)cc2)=C(N2CCCCC2)C(=O)c2ccccc21 | . | . | 25µM | . | . | .
CC1=C/C(=N\Nc2ccccc2[N+](=O)[O-])CC(C)(C)C1 | . | . | 14µM | . | . | .
O=C(O)CCC(=O)N1CCc2cc(S(=O)(=O)N3CCC(Cc4ccccc4)CC3)ccc21 | . | . | / | . | . | .
O=C(COC(=O)c1ccc(S(=O)(=O)N2CCCCC2)cc1)NC1CCCCC1 | . | / | / | / | / | /
COc1cc(/C=C2/SC(=S)N(CC(=O)O)C2=O)ccc1OCC(=O)Nc1ccc(C)c(C)c1 | / | ? | / | / | 4.7µM | /
O=C(CSc1nc2ccccc2s1)Nc1ccc(N2CCOCC2)c(Cl)c1 | . | . | . | . | . | .
O=C(N/N=C/c1cc(Cl)cc(Cl)c1O)c1ccncc1 | . | . | 28µM | . | . | .
c1ccc(CCNc2ccnc3cc4ccccc4cc23)cc1 | . | . | / | 50µM | . | .
COC1OC(COC(=O)c2ccccc2)C(OC(=O)c2ccccc2)C1OC(=O)c1ccccc1 (stereo not given) | . | . | / | . | . | /
CC1CCCCC1NC(=O)COC(=O)c1c2c(nc3ccccc13)/C(=C\c1ccco1)CC2 (stereo not given) | ? | / | / | 50µM | / | /
N#CC1(C#N)C(c2ccccc2)OC23CCCCC2C1(C#N)C(=N)O3 (stereo not given) | ? | . | . | . | . | 13µM
CCN(CC)c1ccc(C=C2C(=O)OC3(CCCCC3)OC2=O)cc1 | 50µM | . | . | ? | . | 32µM
O=C(O)CN(CC(=O)O)CC1=CC2C(=CC1=O)Oc1cc(O)c(CN(CC(=O)O)CC(=O)O)cc1C21OC(=O)c2ccccc21 (stereo not given) | / | / | / | / | 12.6µM | /
Cc1cc(/C=N/n2c(COc3ccccc3)nc3ccccc3c2=O)c(O)c([N+](=O)[O-])c1 | ? | . | 5.62µM | ? | . | .
CCOc1ccc(NC(=O)CN(C)C(=O)c2cc(-c3ccco3)nc3ccccc23)cc1OCC | . | / | / | . | / | /
Cc1ccc(C)c(S(=O)(=O)c2cn(Cc3ccccc3)c3cc(F)c(F)cc3c2=O)c1 | / | . | / | . | / | /
N#Cc1c(-c2ccc(OCCOCCOCCN)cc2)no[n+]1[O-] | / | / | / | / | . | /
CCCC(=O)c1cc(O)c(O)cc1O | / | / | / | / | 0.89µM | 1.1µM
CN(C)C(=S)Nc1cccc(-c2n[nH]c(=S)o2)c1 | . | . | / | . | . | .
CCC[C@@H]1C[C@@H](C(=O)N[C@@H]([C@H]2O[C@H](SC)[C@H](O)[C@@H](O)[C@H]2O)[C@H](C)Cl)N(C)C1 | / | / | / | / | . | /
O=[N+]([O-])c1ccccc1N/N=C/c1ccccc1 | . | . | . | . | . | /
COc1ccc(/C=N/Nc2cc(C)nc3c(C)cccc23)cc1 | ? | . | . | 18µM | . | /
N#Cc1c(-c2cccc(Br)c2)no[n+]1[O-] | / | / | / | / | . | /
COc1ccc(-c2nc3ccc(NC(C)=O)cc3c(=O)n2Cc2cccc(Cl)c2)cc1COc1ccc(NC(C)=O)cc1 | / | / | / | 79µM | / | /
CC/C(=N\Nc1ccc([N+](=O)[O-])cc1[N+](=O)[O-])c1ccc(O)cc1 | . | . | / | . | . | /
SMILES | WRN inhibitor | BLM helicase inh | L3MBTL1 block | FEN1 inh | APEX1 inh | RECQ1 helicase
CNC1=C(Br)C(=O)c2ccncc2C1=O | / | 14.1µM | / | / | ? | .
O=C(NCc1ccccn1)c1cccc(S(=O)(=O)Nc2ccccc2Cl)c1 | . | / | . | . | . | /
c1coc(CSSCc2ccco2)c1 | 50µM | / | . | ? | . | /
CCOCCCNC(=O)c1cc2c(-c3ccc(OC)c(OC)c3)nn(C)c2s1 | / | . | / | ? | / | /
CCOc1cccc(/C=C/c2ccc3cccc(O)c3n2)c1OC | . | . | / | . | . | /
CC(NC(=O)COC(=O)c1cc(NS(=O)(=O)c2ccc(Cl)c([N+](=O)[O-])c2)ccc1O)C1CC2CCC1C2 (stereo not given) | . | . | . | . | . | .
